# PubChem BioAssay AID1159580 (chemical genetic matrix, 2015)
# Where “and” joins values, the source holds several entries; their conditions need not be identical. Equal entries are not always repeated. Hit rate of the full screen: of about 5,500 compounds, about 2,000 (36%) were called active. Roughly 18% stayed inconclusive and do not appear here. No stated cut-off is given here; in the data, active means normalized growth mostly below about 0.91 (no sharp cut-off); inconclusive means no clear call, values can overlap the other calls; inactive means mostly above about 0.92. The list shows a part of the results. Some compounds were tested as several samples or in several runs, with calls that do not always agree.
# Assay: chemical genetic growth profiling, strain panel (AID 1159580);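 further: tested at 20 µM; growth read once vehicle control cultures reached saturation at 30 °C; 1 = growth at the plate median or of vehicle wells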
# Conditions: S. cerevisiae deletion strains, growth OD
compound,measurement,setting,value
O=C1c2c(O)ccc(O)c2C(=O)c2c(NCCNCCO)ccc(NCCNCCO)c21,normalized growth,"locus YAL013W, strain DEP1, stronger effect = lower value",0.968 (inactive) and 0.9 (active)
same,normalized growth,"locus YAL021C, strain ccr4, stronger effect = lower value",0.499 (active)
same,normalized growth,"locus YAL026C, strain drs2, stronger effect = lower value",0.363 (active)
same,normalized growth,"locus YAL030W, strain snc1, stronger effect = lower value",0.839 (active)
same,normalized growth,"locus YAL040C, strain CLN3, stronger effect = lower value",1.06 (inactive)
same,normalized growth,"locus YBL061C, strain skt5, stronger effect = lower value",0.81 (active)
same,normalized growth,"locus YBR009C, strain hhf1, stronger effect = lower value",0.831 (active)
same,normalized growth,"locus YBR021W, strain FUR4, stronger effect = lower value",0.941 (inactive)
same,normalized growth,"locus YBR023C, strain chs3, stronger effect = lower value",0.868 (active)
same,normalized growth,"locus YBR171W, strain sec66, stronger effect = lower value",0.911 (inactive)
same,normalized growth,"locus YBR229C, strain ROT2, stronger effect = lower value",1.03 (inactive)
same,normalized growth,"locus YBR231C, strain swc5, stronger effect = lower value",0.84 (active)
same,normalized growth,"locus YBR279W, strain paf1, stronger effect = lower value",0.669 (active)
same,normalized growth,"locus YCL011C, strain gbp2, stronger effect = lower value",0.894 (active)
same,normalized growth,"locus YCL016C, strain dcc1, stronger effect = lower value",0.385 (active)
same,normalized growth,"locus YCL029C, strain bik1, stronger effect = lower value",1.01 (inactive)
same,normalized growth,"locus YCL061C, strain MRC1 (second series), stronger effect = lower value",0.983 (inactive)
same,normalized growth,"locus YCL061C, strain MRC1, stronger effect = lower value",0.868 (active)
same,normalized growth,"locus YCL069W, strain vba3, stronger effect = lower value",0.946 (inactive)
same,normalized growth,"locus YCR088W, strain abp1, stronger effect = lower value",0.828 (active)
same,normalized growth,"locus YDL005C, strain med2, stronger effect = lower value",1.12 [resistant] (active)
same,normalized growth,"locus YDL035C, strain GPR1, stronger effect = lower value",0.976 (inactive)
same,normalized growth,"locus YDL040C, strain nat1, stronger effect = lower value",1.03 (inactive)
same,normalized growth,"locus YDL074C, strain BRE1, stronger effect = lower value",0.897 (inactive)
same,normalized growth,"locus YDL101C, strain DUN1, stronger effect = lower value",1.01 (inactive)
same,normalized growth,"locus YDL134C, strain PPH21, stronger effect = lower value",0.977 (inactive)
same,normalized growth,"locus YDL185W, strain tfp1, stronger effect = lower value",0.943 (inactive)
same,normalized growth,"locus YDL192W, strain arf1, stronger effect = lower value",0.889 (active)
same,normalized growth,"locus YDR001C, strain nth1, stronger effect = lower value",1.01 (inactive)
same,normalized growth,"locus YDR069C, strain doa4, stronger effect = lower value",0.684 (active)
same,normalized growth,"locus YDR101C, strain arx1, stronger effect = lower value",1.04 (inactive)
same,normalized growth,"locus YDR137W, strain rgp1, stronger effect = lower value",0.572 (active)
same,normalized growth,"locus YDR150W, strain NUM1, stronger effect = lower value",0.993 (inactive)
same,normalized growth,"locus YDR159W, strain sac3, stronger effect = lower value",0.788 (active)
same,normalized growth,"locus YDR162C, strain NBP2, stronger effect = lower value",0.921 (inactive)
same,normalized growth,"locus YDR195W, strain ref2",0.764 (active)
same,normalized growth,"locus YDR297W, strain sur2, stronger effect = lower value",0.885 (active)
same,normalized growth,"locus YDR318W, strain mcm21, stronger effect = lower value",0.982 (inactive)
same,normalized growth,"locus YDR334W, strain swr1, stronger effect = lower value",0.981 (inactive)
same,normalized growth,"locus YDR335W, strain msn5, stronger effect = lower value",0.821 (active)
same,normalized growth,"locus YDR363W, strain ESC2, stronger effect = lower value",0.919 (inactive)
same,normalized growth,"locus YDR388W, stronger effect = lower value",0.892 (active)
same,normalized growth,"locus YDR392W, strain spt3, stronger effect = lower value",1.28 [resistant] (active)
same,normalized growth,"locus YDR502C, strain sam2, stronger effect = lower value",0.983 (inactive)
same,normalized growth,"locus YEL003W, strain gim4, stronger effect = lower value",0.878 (active)
same,normalized growth,"locus YEL037C, strain rad23, stronger effect = lower value",0.818 (active)
same,normalized growth,"locus YEL061C, strain CIN8 (second series), stronger effect = lower value",0.896 (active)
